Reference: PubChem BioAssay (NCI)
Compounds without any hit were thinned out: in the full panel of roughly 83,000, 20% have a hit.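 96-well plates, one dose, 48 hours. Percent growth reported; active if below 10.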 Unmarked numbers belong to inactive results. Active and inactive are the calls of the source.

Key:
Test in all cases: NCI-60 one-dose screen, 48 h (100 = growth as untreated, 0 = no growth, -100 = all killed)
Conditions in all cases: 10 µM unless noted
NCI-H23 lung = tested on: NCI-H23 lung
NCI-H226 lung = tested on: NCI-H226 lung
NCI-H322M lung = tested on: NCI-H322M lung
HOP-62 NSCLC = tested on: HOP-62 NSCLC
NCI-H460 lung = tested on: NCI-H460 lung
HOP-92 NSCLC = tested on: HOP-92 NSCLC
NCI-H522 lung = tested on: NCI-H522 lung
A549/ATCC NSCLC = tested on: A549/ATCC NSCLC
786-0 renal = tested on: 786-0 renal
COLO 205 colon = tested on: COLO 205 colon
DU-145 prostate = tested on: DU-145 prostate
K-562 leukemia = tested on: K-562 leukemia
MALME-3M melanoma = tested on: MALME-3M melanoma
MDA-MB-231 breast = tested on: MDA-MB-231 breast
RXF 393 renal = tested on: RXF 393 renal
SF-268 CNS = tested on: SF-268 CNS
SF-295 CNS = tested on: SF-295 CNS
SF-539 CNS = tested on: SF-539 CNS
UACC-257 melanoma = tested on: UACC-257 melanoma
M14 melanoma = tested on: M14 melanoma

| Structure (SMILES) | growth (NCI-H23 lung) [%] | growth (NCI-H226 lung) | growth (NCI-H322M lung) [%] | growth (HOP-62 NSCLC) [%] | growth (NCI-H460 lung) | growth (HOP-92 NSCLC) | growth (NCI-H522 lung) | growth (A549/ATCC NSCLC) | growth (786-0 renal) | growth (COLO 205 colon) | growth (DU-145 prostate) | growth (K-562 leukemia) | growth (MALME-3M melanoma) | growth (MDA-MB-231 breast) | growth (RXF 393 renal) | growth (SF-268 CNS) | growth (SF-295 CNS) [%] | growth (SF-539 CNS) | growth (UACC-257 melanoma) | growth (M14 melanoma) |
| --- | --- | --- | --- | --- | --- | --- | --- | --- | --- | --- | --- | --- | --- | --- | --- | --- | --- | --- | --- | --- |
| C=C1C(=O)O[C@H]2[C@H]1CC/C(COC(=O)NCc1c[nH]c3ccc(Cl)cc13)=C\CC[C@@]1(C)O[C@@H]21 | 34.8 | 6.61% (active) | 76.2 | 60.5 | 18% | -35.7% (active) | -90.4% (active) | 55.8% | -61.8% (active) | -59.3% (active) | -72.2% (active) | 0.207% (active) | -57.1% (active) | -70.4% (active) | -92.5% (active) | -3.81% (active) | 63.8 | -54.9% (active) | 19.4% | -53.2% (active) |
| N#Cc1c(NCc2ccccc2I)sc2c1CCCCC2 | 87.5 | 87.5% | 89.9 | 91.3 | 96.7% | 88.8% | 86.7% | 85.7% | 90% | 108% | 102% | 95.3% | 87.5% | 85.4% | 93.6% | 93.7% | 97.3 | 97.3% | 93.7% | 97.3% |
| COc1ccc(/C=C2\Oc3cc(OCCCN4CCCCC4)ccc3C2=O)cc1OC | 92.1 | 90% | 92.1 | 85.7 | 89% | 65.9% | 99.1% | 93.6% | 88.7% | 98.3% | 95.9% | -22.8% (active) | 104% | 78.6% | 74.4% | 86.5% | 102 | 91.5% | 102% | 98.7% |
| CC(C)(C)c1cc(/C=N/NC(=O)c2ccccc2NC(=O)c2cccs2)c(O)c(C(C)(C)C)c1 | 48.6 | 55.1% | 39.1 | 20.7 | -11% (active) | 75.4% | 27.8% | 12.8% | 18.4% | 4.49% (active) | 32.5% | 13.1% | 49.6% | 44.3% | 64.6% | 24.6% | 40 | 51.7% | 38.6% | 27.6% |
| O=S(=O)(NCCNc1nccc(-c2c(-c3cccc(O)c3)nc3occn23)n1)c1ccc(Cl)cc1 | 103 | 109% | 112 | 120 | 102% | 115% | 98.6% | 101% | 109% | 32.7% | 111% | 87.8% | -4.98% (active) | 86.2% | 107% | 103% | 114 | 121% | 46.9% | 35.1% |
| Nc1nc(Nc2ccccc2SSc2ccccc2Nc2nc(N)nc(-c3ccc(C(F)(F)F)cc3)n2)nc(-c2ccc(C(F)(F)F)cc2)n1 | 31.5 | 55.3% | 88.6 | 47.8 | 40% | 90.7% | 80% | 5.2% (active) | 81.4% | 86.1% | 73.4% | 55% | 93% | 67.4% | 78.6% | 50.4% | 65.5 | 88.2% | 106% | 72.5% |
| c1ccc2c(-c3c[nH]c4ccccc34)c3c(cc2c1)[nH]c1ccccc13 | 69.9 | 86.2% | 83.7 | 60.4 | 68.9% | 83.3% | 51.7% | 62% | 51.9% | 83.3% | 93.7% | 25.1% | 78.9% | 71.6% | 33.5% | 66.7% | 85.4 | 59% | 77.6% | 39.2% |
| CN1CCN(C(=O)[C@]23CCC(C)(C)C[C@H]2C2=CC[C@@H]4[C@@]5(C)C/C(=C/c6ccncc6)C(=O)C(C)(C)[C@@H]5CC[C@@]4(C)[C@]2(C)CC3)CC1 | 72.4 | 68.7% | 87.6 | 83.1 | 33.1% | 41% | 55.9% | 43.8% | 67.2% | 41.9% | 68.4% | 19% | 57.7% | 64.2% | 27.6% | 64.4% | 67.1 | 69.3% | 57.5% | 57.4% |
| O=[N+]([O-])c1ccc(NC(=S)N/N=C/c2cc3ccccc3n3nnnc23)cc1 | 30.1 | 72% | 51.9 | 49.3 | 32.2% | -5.68% (active) | 35.4% | 55.6% | 61.6% | 96.9% | 64.1% | 12.5% | 71.9% | 61.2% | 30.1% | 38.3% | 18.9 | 9.9% (active) | 90.2% | 75.5% |
| C=CC(=O)N[C@@H](/C=C/C(=O)OCC)Cc1ccc(-c2cc(Cl)cc(Cl)c2)cc1 | 15.6 | 10.8% | 58.9 | 36 | 9.25% (active) | 14.8% | 3.13% (active) | 11.6% | 11.8% | 6.63% (active) | 16.9% | 8.57% (active) | 4.14% (active) | 9.36% (active) | -10.1% (active) | 32.1% | 21.8 | 56.8% | -2.68% (active) | 24.7% |
| O=C(/C=C/c1ccc(Cl)cc1)c1ccc(NC(=O)N2CCN(c3cc4c(cc3F)c(=O)c(C(=O)O)cn4C3CC3)CC2)cc1 | 87.4 | 89.4% | 103 | 106 | 87.8% | 92.9% | 66.9% | 95.8% | 86.5% | 115% | 98.5% | 65% | 103% | 93% | 97.9% | 89.3% | 108 | 81.7% | 105% | 104% |
| NC(=NCCCOc1ccc(F)cc1)Nc1ccc(I)cc1 | 65.5 | 93.7% | 88 | 80.4 | 81.8% | 69.8% | 56.9% | 70.4% | 72.9% | -66.8% (active) | 63.1% | 27.3% | 74.6% | 51.9% | 94% | 67.7% | 80.8 | 78.8% | 55.8% | 59.6% |
| O=C(Nc1ccccc1)Nc1ccc2cc3ccc(NC(=O)Nc4ccccc4)cc3nc2c1 | 23.7 | 91% | 61.6 | 46.1 | 92.6% | 87.6% | -4.64% (active) | 101% | 25.7% | 3.12% (active) | 39.2% | 1.08% (active) | -9.29% (active) | -51.4% (active) | 28.5% | -22.4% (active) | 17.8 | -56% (active) | 104% | 47.2% |
| CCCCCCNC(=O)Oc1ccc(/C(=C(\C)c2ccccc2)c2ccc(OCCN3CCCCC3)cc2)cc1 | 68.7 | 93.8% | 80.5 | 75.4 | 41% | 64.1% | 71.8% | 64.4% | 16.3% | 5.73% (active) | 82.8% | 4.69% (active) | 34.2% | 78.1% | 47.6% | 68.3% | 35.4 | 23.3% | -0.337% (active) | -22.9% (active) |
| CCCCCN1C=C/C(=C\C(=O)n2ccc3ccccc32)c2ccccc21 | 77 | 70.3% | 87.7 | 81.9 | 91% | 83.3% | 77% | 89.4% | 94.8% | 89.4% | 101% | 75% | 81.7% | 93.2% | 103% | 92.5% | 87.7 | 102% | 97.9% | 92% |
